Results: the supplement of paper PMC6555819

Key:
Assay in all cases: PBM binding z-score (relative to random genomic background probes); higher = stronger binding; sequences stand for … in GC…GCGATTGACAGCGTAGAATGAAGG
[1] = tested on: PPARg:RXRa DBDmut IVT, anti-RXR (DBD mutation: RXRa K156A/R161A, NR concentration 270 nM, RXRa partner concentration 90 nM)
Procedure, shortened: (§1)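 Ligand-free nuclear receptor dimers were bound for 1 h to custom Agilent 4×180K protein-binding microarrays. Detection used antibodies against each partner (one per run). Binding z-scores rest on regression-normalized fluorescence, with random background probes as the reference.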

[2] = tested on: PPARg:RXRa IVT, anti-PPARg (NR concentration 270 nM, RXRa partner concentration 90 nM)
Procedure, shortened: as §1

[3] = tested on: PPARg DBDmut:RXRa IVT, anti-PPARg (DBD mutation: PPARg1 K132A/R137A, NR concentration 270 nM, RXRa partner concentration 90 nM)
Procedure, shortened: as §1

[4] = tested on: PPARg DBDmut IVT, anti-PPARg (DBD mutation: PPARg1 K132A/R137A, NR concentration 270 nM)
Procedure, shortened: as §1

[5] = tested on: PPARg homodimer (NR concentration 180 nM)
Procedure, shortened: as §1

[6] = tested on: PXR:RXRa (NR concentration 270 nM, RXRa partner concentration 90 nM)
Procedure, shortened: as §1

[7] = tested on: PXR homodimer (NR concentration 270 nM)
Procedure, shortened: as §1

[8] = tested on: RARa:RXR (NR concentration 270 nM, RXRa partner concentration 90 nM)
Procedure, shortened: as §1

[9] = tested on: RARa homodimer (NR concentration 270 nM)
Procedure, shortened: as §1

[10] = tested on: RARb:RXRa (NR concentration 270 nM, RXRa partner concentration 90 nM)
Procedure, shortened: as §1

[11] = tested on: RARb homodimer (NR concentration 270 nM)
Procedure, shortened: as §1

[12] = tested on: RARg:RXRa (NR concentration 270 nM, RXRa partner concentration 90 nM)
Procedure, shortened: as §1

[13] = tested on: RARg homodimer (NR concentration 270 nM)
Procedure, shortened: as §1

[14] = tested on: RXRa DBDmut IVT, anti-RXR (DBD mutation: RXRa K156A/R161A, NR concentration 90 nM)
Procedure, shortened: as §1

[15] = tested on: RXRa homodimer (NR concentration 180 nM)
Procedure, shortened: as §1

[16] = tested on: THRa:RXRa (NR concentration 90 nM, RXRa partner concentration 90 nM)
Procedure, shortened: as §1

[17] = tested on: THRa homodimer (NR concentration 90 nM)
Procedure, shortened: as §1

[18] = tested on: VDR homodimer (NR concentration 270 nM)
Procedure, shortened: as §1

Row | Sequence | PBM binding z-score [1] | PBM binding z-score [2] | PBM binding z-score [3] | PBM binding z-score [4] | PBM binding z-score [5] | PBM binding z-score [6] | PBM binding z-score [7] | PBM binding z-score [8] | PBM binding z-score [9] | PBM binding z-score [10] | PBM binding z-score [11] | PBM binding z-score [12] | PBM binding z-score [13] | PBM binding z-score [14] | PBM binding z-score [15] | PBM binding z-score [16] | PBM binding z-score [17] | PBM binding z-score [18]
1 | TCTAGTTGGTCACGGACGTCACACACGACGGGTA | 2.14 | 1.94 | 1.1 | 1.25 | 0.55 | 0.245 | 0.184 | 0.485 | 0.469 | 1.57 | 1.04 | 1.2 | 1.55 | 0.677 | 0.866 | 0.233 | -0.0119 | 0.188
2 | GCTGCTAGGTCAGGTTGTTCAGCTAACGGGTACG | 3.24 | 2.3 | 0.0355 | -0.699 | 0.293 | 0.34 | -0.306 | 0.883 | -0.985 | 3.15 | 2.56 | 2.2 | 3.13 | 0.777 | 0.914 | 1.71 | 0.779 | 0.556
3 | CCAGACAGGTGAGAAGGTAACACAGCCTCGATTA | 1 | 0.723 | -0.672 | -0.419 | 0.988 | -0.0224 | 0.73 | 0.409 | 0.978 | 0.799 | 1.03 | 0.858 | 0.833 | 0.148 | 0.73 | 0.62 | 0.195 | 0.124
4 | GTTGCTAGGTCAACTGATGGTCAGCTAAAGCTCG | 5.15 | 4.94 | 1.14 | -0.255 | 1.33 | 1.47 | -0.554 | 3.03 | -0.133 | 4.26 | 3.54 | 5.4 | 5.9 | 1.48 | 3.11 | 3.09 | 1.46 | 0.164
5 | CCTTACGGGTCACTCCAGGTGATAGCATCGGAGT | 2.72 | 3.72 | -0.0866 | -0.18 | 1.04 | 3.75 | 0.145 | 3.53 | 0.42 | 3.51 | 2.96 | 4.43 | 4.29 | 1.6 | 4.45 | 4.81 | 0.559 | 1.16
6 | CCGAGTAGGTTATGGGGCAGTCAGGCAACGGTGA | 2.72 | 3.05 | -0.267 | -0.985 | 0.752 | -0.312 | 0.274 | -0.198 | 0.265 | 0.933 | 0.983 | 0.587 | 0.165 | -0.557 | 0.291 | 0.277 | -0.143 | -0.221
7 | TCTTTTAGATCAAGCAGGTTAAGAAAGCCTGAGT | 1.41 | 0.619 | 0.997 | 1.17 | -0.29 | 0.774 | 0.132 | 0.889 | -0.0558 | 0.269 | 0.0271 | 0.216 | 0.212 | 1.19 | 0.49 | 0.401 | -0.436 | 0.0126
8 | GCGACTGGGCCATCAGCAGGTTACCATAACTTAA | 2.78 | 2.04 | -0.993 | -1.45 | -0.551 | -0.569 | -0.71 | -0.295 | -0.835 | 0.195 | 0.461 | -0.0254 | 0.0324 | -0.654 | -0.151 | 0.132 | -0.441 | -0.661
9 | ATCTCTAGGTAACCAAGCTCAGTGAATGCCGAAC | 2.93 | 2.13 | 1.25 | 0.885 | 0.709 | -0.105 | 0.251 | 0.193 | 0.798 | 0.0628 | -0.00643 | 0.122 | -0.0382 | -0.17 | -0.107 | 0.646 | 0.537 | 0.149
10 | CCTTACGGGTCACGAGTTTATAGCACGACGAGCG | 4.46 | 5.06 | 0.736 | 0.94 | 2.53 | 4.8 | 2 | 4.85 | 0.68 | 4.27 | 3.38 | 5.62 | 5.24 | 2.39 | 5.78 | 2.82 | 0.451 | 4.44
11 | CAAACTAGGTCAAAGGTCAAAGTCGAGCCAACCA | 8.73 | 9.33 | 2.23 | 2.15 | 5.09 | 7.21 | 2.02 | 8.8 | 3.18 | 5.96 | 4.96 | 8.83 | 7.42 | 2.87 | 10.2 | 4.74 | 1.83 | 3.41
12 | ATCTCTAGGTAAGACTCAGTTCCGTGAAGAACGC | 1.81 | 0.672 | -0.309 | 0.647 | 0.0237 | 0.093 | 0.39 | -0.00835 | 0.872 | -0.0314 | 0.119 | -0.049 | -0.0446 | 0.432 | -0.116 | 0.287 | 0.766 | 0.435
13 | GATTCAGGGTCAAGGCCAGAGTACGCGTATTGAT | 3.79 | 4.63 | 1.51 | 0.0606 | 3.59 | 4.81 | 0.452 | 5.58 | 0.724 | 4.92 | 4.04 | 6.08 | 5.81 | 3.03 | 7.1 | 3.87 | 2 | 3.02
14 | TCTTGTAGAGCAAAGGTTAAGAAAGCCGAAGCCT | 2.94 | 4.15 | 0.281 | -0.0845 | 0.283 | 1.49 | -0.688 | 2.16 | -0.59 | 1.62 | 1.17 | 1.43 | 0.586 | -0.181 | 2.6 | 1.06 | -1.14 | -0.734
15 | CAAACTAGGTCAGGGTCAAAGTCGGTTTGTGCCA | 8.32 | 8.36 | 4.34 | 3.17 | 4.2 | 4.81 | 1.33 | 5.35 | 1.42 | 4.47 | 4.45 | 5.19 | 5.4 | 2.77 | 5.47 | 3.89 | 2.25 | 4.18
16 | TCTATTAGTTGATTAGGGCAACCTAAACAGCGGA | 1.94 | 1.73 | 1.37 | 1.62 | 1.03 | 0.712 | -0.0681 | 1.11 | 1.09 | 1.14 | 0.947 | 0.824 | 0.799 | 0.995 | 0.669 | 0.862 | 0.4 | 0.145
